# Data taken from PubChem BioAssay AID1346428 (National Center for Advancing Translational Sciences (NCATS), 2018).
# The whole screen tested about 48,000 compounds, of which about 1,200 (2.5%) were called active. Roughly 2% stayed inconclusive and do not appear here.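 The calls were made as follows: active = activation of at least 60% and not above a set upper limit (about 1 call in 100 departs from these limits); inconclusive = activation of 40% to 60%, or above that upper limit; inactive = activation under 40%.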 This excerpt belongs to a sample that is enriched for actives.
# Molecular target: Probable G-protein coupled receptor 32 (Homo sapiens) (UniProt O75388)
# Assay: qHTS for Agonists of Human Resolvin D1 Receptor DRV1
# Conditions: CHO-K1 GPR32 beta-arrestin PathHunter luminescence, 90 min; at 76.9 µM; active compounds read high; zero percent set by DMSO-only wells
# Source text: Endogenous resolution of inflammation is known to be transduced through various GPCRs and their natural mediators of lipid nature. Resolvin D1 (RvD1) is one of the active players in resolution of acute inflammation through regulation of anti-inflammatory pathways; it is known to enhance phagocytosis of human macrophages, limits neutrophils infiltration, etc. […] The search for GPR32-activating small molecules with anti-inflammatory effects similar to its natural omega-3 derivative ligand in order to use them as research tools for further studies of inflammation and its resolution was the goal of this screening project. For primary screening assay, we used CHO-K1 GPR32 beta-arrestin cell line (DiscoveRx, #93-0321C2A) and the PathHunter(R) beta-Arrestin Assay (DiscoveRx) which measures recruitment of beta-arrestin to the GPR32 and generates chemiluminescent signal. These engineered cells stably transfected with GPR32 co-express GPR32-fused small 42-amino acid fragment of beta-Gal called ProLinktrade mark, and […] -tagged beta-Arrestin fusion protein. When GPR32 is activated by a ligand, it stimulates binding of beta -Arrestin to ProLink-tagged GPR32, and two parts of beta-Gal complement forming a functional enzyme. Upon substrate (PathHunter(R) Detection reagent) addition, beta-Gal hydrolyzes it and generates a chemiluminescent signal.
# The cells were thawed and plated in thawing media containing F-12 HAM (Invitrogen, #11765-054), 10% FBS (Invitrogen, #10082), 1x Glutamine, and 1x Pen/Strep onto the 175-mm flask for 24 hours. Then, thawing media was replaced with Growth media which contains 800microg/mL Geneticin (Invitrogen, #10131) and 300microg/mL Hygromycin B (Invitrogen, #10687) in addition to described above. For the assay, the cells were harvested at ~80% confluent stage with Cell Dissociation buffer (Gibco, #13151), and seeded at 2,500 cells/ 3microL/well in assay media (PathHunter(R) Cell Plating Reagent, DiscoverX, #93-0563R1B) using MultiDrop Combi dispenser (Thermo Scientific, Logan, UT) onto white solid bottom tissue culture-treated 1536-well plates (Greiner # 789173-F) and allowed to attach overnight at 37 degrees C, 95% humidity, 5% CO2, . Next, 23nL/well of compound solutions in DMSO were added with a Pin Tool (Kalypsis, San Diego, CA) to the assay plates. As the basal control (EC0), 23 nL/well of DMSO was used on each plate. The cells were incubated in the presence of compounds or DMSO for 90 minutes at 37 degrees C, 5% CO2. Subsequently, 1.5microL/well of PathHunter(R) Detection Reagent prepared per the manufacturer's instructions was added to the assay plates with BioRAPTR FRDtrade mark dispenser (Beckman Coulter, San Francisco, CA) and incubated for 1 hour at ambient temperature prior to the measurement of the luminescent signal on ViewLux(R) uHTS Microplate Imager (Perkin Elmer, Waltham, MA).
# Chain of Probable G-protein coupled receptor 32 (Homo sapiens) (O75388 whole entry, looked up): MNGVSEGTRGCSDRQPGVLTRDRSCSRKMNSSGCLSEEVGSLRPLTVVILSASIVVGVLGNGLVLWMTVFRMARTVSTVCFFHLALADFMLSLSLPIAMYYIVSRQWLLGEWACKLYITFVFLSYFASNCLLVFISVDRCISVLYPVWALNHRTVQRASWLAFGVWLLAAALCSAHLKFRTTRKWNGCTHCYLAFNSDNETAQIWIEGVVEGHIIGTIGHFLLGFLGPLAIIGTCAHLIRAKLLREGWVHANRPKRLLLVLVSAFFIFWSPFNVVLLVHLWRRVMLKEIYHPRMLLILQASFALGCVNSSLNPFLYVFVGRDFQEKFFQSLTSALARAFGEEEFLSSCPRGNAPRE
row,Compound,activation
1,NCCc1ccc(S(=O)(=O)F)cc1,14.4% (inactive)
2,CCOC(=O)c1ncn2c1[C@@H]1CCCN1C(=O)c1cc(OC)ccc1-2,-9.3% (inactive)
3,CC[N+]1(CCOC(=O)C(O)(c2ccccc2)c2ccccc2)CCCCC1,-7.19% (inactive)
4,CC1N=C(N)OC1c1ccccc1 (stereo not given),-12.2% (inactive)
5,C=CCN1CCC23c4c5ccc(O)c4O[C@H]2C(=O)CC[C@@]3(O)C1C5 (stereo not given in full),-10.4% (inactive)
6,c1ccc2c(c1)[I+]c1ccccc1-2,85.7% (active)
7,O=S(=O)(O)C(F)(F)C(F)(F)C(F)(F)C(F)(F)F,94.8% (active)
8,Nc1ccc([N+](=O)[O-])cc1,-34.8% (inactive)
9,Cc1nnc(NC(=O)c2cccn(Cc3cccc(F)c3)c2=O)s1,23.9% (inactive)
10,CC1=C(C(=O)O)N2C(=O)[C@@H](N)[C@H]2SC1,-12.7% (inactive)
